Test results as given in the supplement of paper PMC10849652.
Targets with a hit are over-represented here; the source holds about 7,900 in all. About 0.6% of all pairs of compound and target were hits.

Target: ZW10 (UniProt O43264)
Assay: log2 fold change, soluble protein after heating vs DMSO (PISA); higher = thermal stabilisation; K562 cells, 10 uM, 30 min; active = over 0.2 and 3.5 SD of the protein, either way, in both replicates (recomputed)
Summary of the method: (§1)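 K562 cells (2×10^6 cells/mL) were treated with 10 μM compound for 30 min, and aliquots were heated for 3 min over 48°C-58°C. Pooled aliquots were extracted in PBS with 0.5% NP-40 at 4°C, and the supernatant after 21,000xg for 90 min was measured by TMTpro 16plex LC-MS/MS with channel sums equalised. Reported thermal stability, relative to control samples and from duplicates, is a log2 fold change.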

Chain of ZW10 (O43264 whole entry, looked up): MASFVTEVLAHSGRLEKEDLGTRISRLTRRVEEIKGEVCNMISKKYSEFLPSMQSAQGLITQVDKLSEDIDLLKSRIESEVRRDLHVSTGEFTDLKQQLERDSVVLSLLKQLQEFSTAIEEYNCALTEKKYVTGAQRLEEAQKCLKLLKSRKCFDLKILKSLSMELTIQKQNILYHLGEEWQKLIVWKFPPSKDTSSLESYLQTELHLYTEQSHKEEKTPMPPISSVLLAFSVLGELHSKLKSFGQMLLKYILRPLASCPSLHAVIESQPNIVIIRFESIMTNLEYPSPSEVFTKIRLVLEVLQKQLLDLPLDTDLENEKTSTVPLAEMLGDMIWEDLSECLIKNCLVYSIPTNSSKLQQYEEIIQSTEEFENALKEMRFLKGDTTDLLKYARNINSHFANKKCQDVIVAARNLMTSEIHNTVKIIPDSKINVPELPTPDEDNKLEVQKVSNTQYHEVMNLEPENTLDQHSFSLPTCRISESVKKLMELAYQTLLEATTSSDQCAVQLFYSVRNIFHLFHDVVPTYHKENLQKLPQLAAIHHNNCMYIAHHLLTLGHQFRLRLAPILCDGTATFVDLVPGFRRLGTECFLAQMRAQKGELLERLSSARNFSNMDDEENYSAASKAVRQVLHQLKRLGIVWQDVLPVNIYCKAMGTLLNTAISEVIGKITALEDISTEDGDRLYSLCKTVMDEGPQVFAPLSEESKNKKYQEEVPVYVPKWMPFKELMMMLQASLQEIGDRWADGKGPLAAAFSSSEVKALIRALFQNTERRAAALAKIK

log2 fold change, inactive:
c1cc(OCCN2CCCCC2)cc(-c2n[nH]c3ccc(-c4nnc[nH]4)cc23)c1 -0.016
COc1cccc2cc(-c3nc([C@H]4CC[C@H](C(=O)O)CC4)n4ncnc(N)c34)[nH]c12 -0.051
O=C(O)c1ccc2c(c1)nc(Nc1cccc(Cl)c1)c1ccncc12 [silmitasertib] 0.083
Fc1ccc(Cl)cc1-c1nc(Nc2ccncc2)c2nccnc2n1 -0.04
CC(C)(C)Cn1c(N)nc2ccc(-c3[nH]c(C(C)(C)C)nc3-c3ccc(F)cc3)nc21 [ralimetinib] 0.032
C[C@@H]1COCCN1c1cc(C2(S(C)(=O)=O)CC2)nc(-c2cccc3[nH]ccc23)n1 -0.029
CCCCN(Cc1ccc(C(=O)NO)cc1)C(=O)Nc1ccccc1 [Nexturastat A] 0.093
O=C(CCCCCCC(=O)Nc1ccccc1)NO [vorinostat] 0.085
CCN(CCCOc1ccc2c(Nc3cc(CC(=O)Nc4cccc(F)c4)[nH]n3)ncnc2c1)CCOP(=O)(O)O [barasertib] 0.055
CNC(=O)c1ccc(Nc2ncc(C(F)(F)F)c(NCc3nccnc3N(C)S(C)(=O)=O)n2)cc1 [defactinib] -0.083
Cc1ccc(Sc2cncc3sc(C(N)=O)cc23)cc1 0.018
O=C1c2ccccc2-c2n[nH]c3cccc1c23 -0.031
Cc1nc(Nc2n[nH]c3c2CN(C(=O)N[C@H](CN(C)C)c2ccccc2)C3(C)C)c2sccc2n1 -0.11
COC(=O)[C@H](CCSC)NC(=O)c1ccc(NC[C@@H](N)CS)cc1-c1ccccc1 -0.079
CCN(CC)Cc1ccc2cc(COC(=O)Nc3ccc(C(=O)NO)cc3)ccc2c1 [givinostat] 0.096
CNc1nc(-c2ccc3c(N)n[nH]c3c2)cc(N2C[C@@H](C(=O)NC3CCCCC3)CC[C@H]2C)n1 0.009
Cc1ccc2c(=O)c3ccccc3n(CCCN)c2c1C 0.013
CC(C)(O)CC(=O)NCCn1ccc2ncnc(Nc3ccc(Oc4cccc(C(F)(F)F)c4)c(Cl)c3)c21 -0.027
C/C(=N\NC(=O)c1cccc(S(=O)(=O)N2CCOCC2)c1)c1cc(Cl)ccc1O 0.075
CNC(=O)c1ccccc1Nc1nc(Nc2ccc(N3CCOCC3)cc2OC)ncc1Cl 0.035

log2 fold change, active:
CC[C@@H]1C(=O)N(C)c2cnc(Nc3ccc(C(=O)N[C@H]4CC[C@H](N5CCN(CC6CC6)CC5)CC4)cc3OC)nc2N1C(C)C [volasertib] -0.399

Target: ZWILCH (UniProt Q9H900)
Assay: as above
Summary of the method: as §1

Chain of ZWILCH (Q9H900 whole entry, looked up): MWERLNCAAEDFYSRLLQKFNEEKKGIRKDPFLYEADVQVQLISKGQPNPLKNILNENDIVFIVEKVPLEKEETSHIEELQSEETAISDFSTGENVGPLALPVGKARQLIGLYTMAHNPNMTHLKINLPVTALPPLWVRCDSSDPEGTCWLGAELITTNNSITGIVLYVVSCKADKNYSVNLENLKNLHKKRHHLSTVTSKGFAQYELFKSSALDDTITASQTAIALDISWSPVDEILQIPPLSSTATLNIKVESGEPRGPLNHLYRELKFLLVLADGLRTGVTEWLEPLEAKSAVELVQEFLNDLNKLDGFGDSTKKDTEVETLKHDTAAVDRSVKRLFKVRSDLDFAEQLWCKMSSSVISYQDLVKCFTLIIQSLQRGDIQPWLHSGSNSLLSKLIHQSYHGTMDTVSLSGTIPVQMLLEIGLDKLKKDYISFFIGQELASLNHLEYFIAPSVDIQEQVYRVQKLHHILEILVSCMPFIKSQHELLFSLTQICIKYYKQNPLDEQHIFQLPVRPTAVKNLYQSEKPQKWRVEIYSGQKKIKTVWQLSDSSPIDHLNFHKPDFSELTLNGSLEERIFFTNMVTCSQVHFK

log2 fold change, inactive:
C=CC(=O)N1CCC[C@@H](n2nc(-c3ccc(Oc4ccccc4)cc3)c3c(N)ncnc32)C1 [ibrutinib] -0.014
Cc1ncc(-c2ccnc(Nc3ccc(S(C)(=O)=O)cc3)n2)n1C(C)C 0.071
Cn1c2cc(S(C)=O)sc2c2cnn(Cc3cccc(N)c3)c(=O)c21 (stereo unspecified) -0.04
CO[C@H]1C[C@@H]2CC[C@@H](C)[C@@](O)(O2)C(=O)C(=O)N2CCCC[C@H]2C(=O)O[C@H]([C@H](C)C[C@@H]2CC[C@H](n3cnnn3)[C@H](OC)C2)CC(=O)[C@H](C)/C=C(\C)[C@@H](O)[C@@H](OC)C(=O)[C@H](C)C[C@H](C)/C=C/C=C/C=C/1C [zotarolimus] 0.046
COc1cc(C(=O)O)ccc1NC(=O)[C@@H]1N[C@@H](CC(C)(C)C)[C@](C#N)(c2ccc(Cl)cc2F)[C@H]1c1cccc(Cl)c1F [idasanutlin] -0.051
Cc1nc(Nc2ncc(C(=O)Nc3c(C)cccc3Cl)s2)cc(N2CCN(CCO)CC2)n1 [dasatinib] -0.05
Cc1cc(SCc2sc(-c3ccc(C(F)(F)F)cc3)nc2C)ccc1OCC(=O)O 0.027
NC(=O)Nc1cc(-c2cccc(F)c2)sc1C(=O)N[C@H]1CCCNC1 0
CC[C@H](C)[C@H](NC(=O)[C@H]([C@@H](C)CC)N(C)C(C)=O)C(=O)N[C@H](C(=O)N[C@@H](CC(C)C)C(=O)[C@@]1(C)CO1)[C@@H](C)O [epoxomicin] 0.013
c1cc(OCCN2CCCCC2)cc(-c2n[nH]c3ccc(-c4nnc[nH]4)cc23)c1 -0.048
COc1cccc2cc(-c3nc([C@H]4CC[C@H](C(=O)O)CC4)n4ncnc(N)c34)[nH]c12 -0.041
O=C(O)c1ccc2c(c1)nc(Nc1cccc(Cl)c1)c1ccncc12 [silmitasertib] 0.059
Fc1ccc(Cl)cc1-c1nc(Nc2ccncc2)c2nccnc2n1 -0.013
CC(C)(C)Cn1c(N)nc2ccc(-c3[nH]c(C(C)(C)C)nc3-c3ccc(F)cc3)nc21 [ralimetinib] 0.049
C[C@@H]1COCCN1c1cc(C2(S(C)(=O)=O)CC2)nc(-c2cccc3[nH]ccc23)n1 -0.04
CCCCN(Cc1ccc(C(=O)NO)cc1)C(=O)Nc1ccccc1 [Nexturastat A] -0.008
O=C(CCCCCCC(=O)Nc1ccccc1)NO [vorinostat] 0.056
CCN(CCCOc1ccc2c(Nc3cc(CC(=O)Nc4cccc(F)c4)[nH]n3)ncnc2c1)CCOP(=O)(O)O [barasertib] 0.064
CNC(=O)c1ccc(Nc2ncc(C(F)(F)F)c(NCc3nccnc3N(C)S(C)(=O)=O)n2)cc1 [defactinib] -0.007
Cc1ccc(Sc2cncc3sc(C(N)=O)cc23)cc1 -0.068
O=C1c2ccccc2-c2n[nH]c3cccc1c23 -0.007
Cc1nc(Nc2n[nH]c3c2CN(C(=O)N[C@H](CN(C)C)c2ccccc2)C3(C)C)c2sccc2n1 -0.042
COC(=O)[C@H](CCSC)NC(=O)c1ccc(NC[C@@H](N)CS)cc1-c1ccccc1 -0.077
CCN(CC)Cc1ccc2cc(COC(=O)Nc3ccc(C(=O)NO)cc3)ccc2c1 [givinostat] 0.046
CNc1nc(-c2ccc3c(N)n[nH]c3c2)cc(N2C[C@@H](C(=O)NC3CCCCC3)CC[C@H]2C)n1 -0.037
Cc1ccc2c(=O)c3ccccc3n(CCCN)c2c1C 0.013
CC(C)(O)CC(=O)NCCn1ccc2ncnc(Nc3ccc(Oc4cccc(C(F)(F)F)c4)c(Cl)c3)c21 0.012
C/C(=N\NC(=O)c1cccc(S(=O)(=O)N2CCOCC2)c1)c1cc(Cl)ccc1O 0.038
CNC(=O)c1ccccc1Nc1nc(Nc2ccc(N3CCOCC3)cc2OC)ncc1Cl 0.027

log2 fold change, active:
CC[C@@H]1C(=O)N(C)c2cnc(Nc3ccc(C(=O)N[C@H]4CC[C@H](N5CCN(CC6CC6)CC5)CC4)cc3OC)nc2N1C(C)C [volasertib] -0.266
